Potency and affinity values are given separately. Results filed as inconclusive are left out. Unmarked numbers belong to inactive results. Active and inactive are the calls of the source. Unless noted, how the calls were made is not given here.

The nature of experiment [1]: RMG-1 ovarian cancer cell viability loss – cherry-pick, dose response (AID 687029;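 active means signal drop whose fitted half-maximal concentration is at most twice the top valid dose, in every test run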;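 further: cells exposed to compound for 96 hours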).
Experiment [2] is described as follows: general cell-killing toxicity readout – plate reader, dry powder samples, cytotoxicity control for PAX8 inhibitor project, dose response (AID 743021).
Experiment [3] in a line: toxicity toward immortalized ovarian surface epithelium – cell-based, plate reader, dry powder samples, cytotoxicity control for PAX8 inhibitor project, dose response (AID 743045).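 Further: 0% = neutral control median and -100% = positive control median; more negative values mean more cell killing.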
Experiment [4] in a line: A2780 cell killing – plate reader, dry powder samples, cytotoxicity control, dose response (AID 743046).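 Further: 0% = neutral control wells and -100% = cytotoxic reference compound.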
Experiment [5] in a line: IOSE-T80 viability loss, PAX8-independent line – cell-based, cherry-pick, selectivity assay for PAX8 inhibitor project, dose response (AID 687032;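 active means fitted half-maximal concentration for viability loss no higher than twice the top valid dose, in every repeat run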;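 further: cells exposed to compound for 96 h before reading; 0% = neutral control wells and -100% = 2 µM mitoxantrone kill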).
Experiment [6] in a line: CMV-driven luciferase expression suppression in HEK293 – cell-based, luminescence, dry powder, counter-screen for Pax8 inhibitor project, dose response (AID 743020;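 active means signal-lowering compounds whose fitted half-maximal concentration is at or below twice the top tested dose in every run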;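 further: HEK293 cells stably expressing the CMV luciferase reporter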). In general terms: Counterscreens check selectivity or assay interference.
Experiment [7] is described as follows: IGROV1 cell killing – plate reader, dry powder samples, PAX8 inhibitor project, dose response (AID 743043).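 Further: more negative means fewer viable cells or more cytotoxicity.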
Experiment [8] is described as follows: OVCAR8 cell viability loss – plate reader, dry powder samples, PAX8 project, dose response (AID 743197).
The nature of experiment [9]: OVCAR-3 cell viability loss – plate reader, dry powder samples, PAX8 inhibitor project, dose response (AID 743044). Conditions: max activity: at 35 µM, hits give low values unless noted.
A short description of experiment [10]: toxicity toward HepG2 liver cells – cell-based, plate reader, cherry-pick, antagonist series, cytotoxicity control, dose response (AID 743416).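 Further: 0% = neutral control wells and -100% = positive control wells.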

Consider `CC1CCCC=CC2CC(OC(=O)CN(C)C)CC2C(O)C=CC(=O)O1` (stereo unspecified), for which the call in experiment [1] and in experiment [2] was inactive.

For `C=CCN1C(=O)/C(=C/c2ccc(OC(C)=O)c(OCC)c2[N+](=O)[O-])SC1=S`, the compound was classed as inactive in experiment [1] and in experiment [2].

Regarding `O=C(COC(=O)/C(=C/c1cccs1)c1cccs1)NC(c1ccccc1)c1ccccc1`, the compound was called inactive in experiment [1] and in [2].

Consider `COc1cccc2c1C(=O)c1c(O)c3c(c(O)c1C2=O)C[C@@](O)(C(=O)CO)C[C@@H]3O[C@H]1C[C@H](N)[C@H](O)[C@H](C)O1`, for which the compound was classed as inactive in experiment [1] and in experiment [2].

Take `O=C(c1ccc(Br)cc1)c1cc([N+](=O)[O-])ccc1N1CCCCC1`: the compound was classed as inactive in [1] and in [2].

Turning to `CCCCCC(CC(=O)NO)C(=O)NC(C(=O)N1CCCC1CO)C(C)C` (stereo unspecified), the outcome in experiment [1] and in experiment [2] was inactive.

Consider `COc1cc2c(c(OC)c1OC)-c1ccc(OC)c(=O)cc1[C@@H](NC(C)=O)CC2`, for which the call in experiment [1] and in experiment [2] was inactive.

Consider `CC(=O)Nc1ccc(Sc2ccc([N+](=O)[O-])o2)cc1`, for which the result in experiment [1] and in [2] was inactive.

For the compound `CCN(CC)CCCNc1nc2ccccc2c2[nH]c3ccc(OC)cc3c12`, the call in experiment [1] and in [2] was inactive.

Take `Oc1ccc(C[C@H]2CNC(=S)N2CC2CCCN2C[C@H](Cc2ccc(O)cc2)N2C[C@H](Cc3ccc(O)cc3)N(CC3CCCCCC3)C2=S)cc1` (stereo partly specified): the compound was classed as inactive in experiment [1] and in experiment [2].

Take `O=C(Cn1ncc(Cl)c(Cl)c1=O)N1CCN(S(=O)(=O)c2ccc3ccccc3c2)CC1`: the result in [1] and in experiment [2] was inactive.

As for `Cc1cc(-c2n[nH]c(=S)n2/N=C/C(Br)=C/c2ccccc2)n[nH]1`, the outcome in experiment [1] and in [2] was inactive.

As to `COc1cc(-c2c(-c3cc(OC)c(OC)c(OC)c3)noc2C)ccc1F`, the call in [1] and in [2] was inactive.

Take `Oc1c(Cl)cc(CN2CCOCC2)c2cccnc12`: the compound was called inactive in experiment [1] and in experiment [2].

On to `Cc1cccc(/C=C(\c2nc3ccccc3[nH]2)S(=O)(=O)c2ccccc2)c1`, for which the compound was classed as inactive in experiment [1] and in [2].

Consider `O=[N+]([O-])c1ccc(O)c(-c2cc(C(F)(F)F)nc(-c3ccccc3)n2)c1`, for which the compound was classed as inactive in experiment [1] and in experiment [2].

Take `CC(C)(C)N(Cc1ccc2c(c1)OCO2)C(=O)/C=C\S(=O)c1ccccc1` (stereo unspecified): the outcome in experiment [1] and in experiment [2] was inactive.

Regarding `COC(=O)[C@H]1[C@@H](O)[C@@]2(O)c3c(OC)cc(OC)cc3O[C@@]2(c2ccc(OC)cc2)[C@@H]1c1ccc(F)cc1`, the compound was classed as inactive in experiment [1] and in experiment [2].

As to `O=c1[nH]c(-c2ccccn2)nc2sc(-c3ccccc3)cc12`, the compound was classed as inactive in experiment [1] and in experiment [2].

As to `COc1ccc(NC(=O)C(=O)NCC2CCCN2S(=O)(=O)c2ccc(C)cc2)cc1` (stereo unspecified), the outcome in experiment [1] and in experiment [2] was inactive.

On to `O=[N+]([O-])c1ccc(N/N=C/c2sc(N3CCOCC3)nc2-c2ccccc2)c(S(=O)(=O)Nc2ccc(Cl)cc2)c1`, for which the compound was called inactive in experiment [1] and in experiment [2].

`Cc1ccc(/C=N/NC(=O)COc2ccccc2-c2ccccc2)cc1`: the outcome in [1] and in experiment [2] was inactive.

`COc1ccc(OC)c(-c2nnc3n2N=C(c2ccc(OC)c(OC4CCCC4)c2)CS3)c1`: the call in experiment [1] and in [2] was inactive.

Take `CC(=O)NC(c1ccc(C(C)C)cc1)c1ccc2cccnc2c1O` (stereo unspecified): the result in experiment [1] and in experiment [2] was inactive.

As to `C[C@@H]1CN([C@@H](C)CO)C(=O)c2cc(NC(=O)CCC(F)(F)F)ccc2O[C@@H](C)CCCCO[C@H]1CN(C)Cc1ccc(C(F)(F)F)cc1`, the compound was called inactive in [1], in experiment [2], in [3] and in experiment [4].

As for `COc1cc([C@@H]2c3cc4c(cc3[C@H](O)[C@H]3COC(=O)[C@H]23)OCO4)cc(OC)c1OC`, the compound was classed as inactive in experiment [1] and in experiment [2].

As for `COc1cc(/C=C/C(=O)N2CCC=CC2=O)cc(OC)c1OC`, the compound was classed as inactive in experiment [5], in [6] and in experiment [2].

Consider `COc1ccc(C#Cc2ccc([C@H]3[C@@H](CO)N4CCCCN(C(=O)Nc5ccccc5)C[C@H]34)cc2)cc1`, for which the compound was called inactive in [5], in experiment [6], in [2], in experiment [7], in experiment [3] and in [4]. In addition, the compound was called inactive in experiment [8].

Consider `C[C@H]1CN([C@@H](C)CO)S(=O)(=O)c2ccc(C#Cc3ccccc3F)cc2O[C@H]1CN(C)C(=O)c1ccc2c(c1)OCO2`, for which the call in experiment [5], in [6], in experiment [2], in experiment [7], in [3] and in [4] was inactive. Besides, in experiment [8], the call was inactive. Besides, in experiment [9], the max activity is -13%.

With `C[C@@H]1CCCCO[C@H](CN(C)Cc2ccc(C(F)(F)F)cc2)[C@@H](C)CN([C@@H](C)CO)C(=O)c2cc(NC(=O)c3ccccc3)ccc2O1`, the compound was called inactive in experiment [1], in experiment [3] and in [4].

With `CN(C)CCCN(C(=O)CCOc1ccccc1)c1nc2c(F)cccc2s1`, the call in [1], in [2], in [3] and in [4] was inactive.

On to `COc1ccccc1C#Cc1ccc([C@H]2[C@H](C#N)N(C(=O)C3CCCC3)[C@H]2CO)cc1`, for which the call in [1], in experiment [4] and in [10] was inactive.

In the case of `C[C@@H]1CN([C@@H](C)CO)C(=O)c2cc(N(C)C)ccc2O[C@@H](C)CCCCO[C@H]1CN(C)S(=O)(=O)c1ccc(F)cc1`, the result in experiment [5], in [6], in experiment [2], in [7], in experiment [3] and in experiment [4] was inactive. The outcome in experiment [8] was inactive. In addition, the max activity in experiment [9] was 16.1% [at 0.26 µM, hits give low values].

On to `O=C(CN1C(=O)c2ccccc2S1(=O)=O)c1ccc(Cl)cc1Cl`, for which the outcome in [1], in [2], in experiment [7], in experiment [9], in experiment [3] and in experiment [4] was inactive.

Values taken from PubChem BioAssay.
